Laboratory results: PubChem BioAssay AID777 (Sanford-Burnham Center for Chemical Genomics, 2007)
In all, about 96,000 compounds went through this assay and about 19,000 (20%) were called active.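 The calls were made as follows: active = blocking of liver enzyme CYP2C9 beyond about 50% at 5 µM (limit read from the data); inactive = the rest.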 The list is a sample of the results.

biological target: Cytochrome P450 2C9 (Homo sapiens) (UniProt P11712); test: blockers of cytochrome P450 2C9 activity – biochemical, luminescence, ADME assay, primary screen (AID 777); conditions: CYP2C9 Supersomes, luciferin-H conversion, at 5 µM, stronger effect = higher value
Sequence (P11712 whole entry, looked up): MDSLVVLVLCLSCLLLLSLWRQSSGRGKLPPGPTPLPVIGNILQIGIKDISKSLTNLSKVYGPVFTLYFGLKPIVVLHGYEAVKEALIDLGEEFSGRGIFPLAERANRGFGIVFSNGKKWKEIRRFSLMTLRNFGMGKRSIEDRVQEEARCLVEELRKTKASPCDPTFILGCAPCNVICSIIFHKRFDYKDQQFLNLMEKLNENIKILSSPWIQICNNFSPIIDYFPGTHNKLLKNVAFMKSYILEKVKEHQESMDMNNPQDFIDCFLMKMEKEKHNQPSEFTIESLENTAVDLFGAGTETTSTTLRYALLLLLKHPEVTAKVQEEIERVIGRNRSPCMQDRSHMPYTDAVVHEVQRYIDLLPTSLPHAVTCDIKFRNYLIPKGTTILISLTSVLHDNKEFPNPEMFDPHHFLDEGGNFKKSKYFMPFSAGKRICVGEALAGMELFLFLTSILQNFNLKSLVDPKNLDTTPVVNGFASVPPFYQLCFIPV

Row | SMILES | inhibition
1 | CC1CSc2nnc(CCc3ccccc3)n21 (stereo not drawn) | -10.1% (inactive)
2 | CCOCCCNC(=O)Cc1cc(=O)[nH]c(=O)[nH]1 | -6.2% (inactive)
3 | CCOc1cccc(C(=O)Nc2cnn(Cc3ccccc3)c2)c1 | 10.6% (inactive)
4 | CCOc1ccccc1Nc1nnc(SCc2ccc(C(=O)OC)o2)s1 | -73.5% (inactive)
5 | COCCNC(=O)c1ccccc1-c1nc(-c2ccccc2Cl)no1 | 83.9% (active)
6 | Cc1nc(NNC(=O)c2ccccc2)cc(-c2ccccc2)n1 | 62.7% (active)
7 | COc1ccc(C2OC(=O)CC2C(=O)NC(C)C)cc1 (stereo not drawn) | 3.6% (inactive)
8 | N#CC1=C(SCc2ccccc2)NC(=O)C(C#N)C12CCCC2 (stereo not drawn) | 46.5% (inactive)
9 | CCOC(=O)c1ccn(-c2nc(-c3ccco3)cc(C(F)(F)F)n2)n1 | 62% (active)
10 | CCOC(=O)N1CCN(S(=O)(=O)c2cc3c(cc2C)NC(=O)CO3)CC1 | -21.5% (inactive)
11 | O=c1[nH]nc(CSCc2ccccc2Cl)[nH]1 | -20.8% (inactive)
12 | O=C(NNC(=O)c1cccnc1)Nc1ccccc1 | -10.1% (inactive)
13 | OC(COc1ccccc1)Cn1cc(Br)cn1 (stereo not drawn) | 18.3% (inactive)
14 | CCOC(=O)Nc1ccc2c(c1)N(C(=O)CCN1CCN(CCO)CC1)c1ccccc1CC2 | -14% (inactive)
15 | O=C(NCCc1ccccn1)c1cc(C(=O)C2CCCCC2)c[nH]1 | 10.3% (inactive)
16 | COC(=O)c1cc(NC(=O)C2C3C=CC(C3)C2C(=O)O)cc(C(=O)OC)c1 (stereo not drawn) | 64.3% (active)
17 | COc1ccc(CCNC(=O)CSc2nc(C)nc3c2oc2ccccc23)cc1OC | 58% (active)
18 | O=C(Cn1cnc2c(cnn2-c2ccccc2)c1=O)NCc1ccccc1 | -7.3% (inactive)
19 | COc1ccccc1C1C2=C(COC2=O)Nc2cc3c(cc21)OCO3 (stereo not drawn) | 28.2% (inactive)
20 | NC(=NC(=O)c1ccccc1)N1CCOCC1 | 4.1% (inactive)
21 | CCOC(=O)N1CCN(C(=O)C2CC(c3ccc(F)cc3)=NO2)CC1 (stereo not drawn) | 8.8% (inactive)
22 | COc1ccc(S(=O)(=O)N2CCCC(C(=O)N3CCN(C)CC3)C2)cc1C (stereo not drawn) | -24% (inactive)
23 | Cc1ccc(C(=O)NCC(=O)O)cc1S(=O)(=O)N1CCCCC1 | 3.8% (inactive)
24 | O=C1c2ccccc2C(=O)N1c1ccccc1S(=O)C(F)(F)F (stereo not drawn) | -4% (inactive)
25 | O=C(c1ccc(O)cc1)c1ccc(C(=O)O)c(C(=O)O)c1 | -15.8% (inactive)

Row | SMILES | inhibition
26 | O=c1[nH]c2ccccc2n2c(-c3ccccc3)nnc12 | 62% (active)
27 | Oc1ccc(-c2onc3ccc(Cl)cc23)cc1 | 90.2% (active)
28 | COc1cccc(NC(=O)C2c3cc(OC)c(OC)cc3C(=O)N(C)C2c2cccnc2)c1 (stereo not drawn) | 30.6% (inactive)
29 | N#Cc1ccsc1NC(=O)CN1CCCCC1 | -15.3% (inactive)
30 | COc1ccc(NC(=O)CCNC(=O)Cn2ccc3ccccc3c2=O)c(OC)c1 | 5.7% (inactive)
31 | Cc1cc(C)c2c(-n3cccc3)c(NC(=O)OCc3ccccc3)sc2n1 | 13.2% (inactive)
32 | N#C/C(=C\c1ccccc1)c1n[nH]c(Cn2cncn2)n1 | 27% (inactive)
33 | Cn1c(COc2ccc(Cl)cc2)nc2ccccc2c1=O | 43.9% (inactive)
34 | Cn1cnc2c1c(=O)n(Cc1c(Cl)cccc1Cl)c(=O)n2C | 32.6% (inactive)
35 | Cc1cc(C)c(S(=O)(=O)c2ccccc2)c(OC(=O)c2c(F)cccc2Cl)n1 | 32.9% (inactive)
36 | CCC(C(=O)NC1CCCC1)N(C(=O)c1snc(C(N)=O)c1N)c1ccc2c(c1)OCCO2 (stereo not drawn) | 14.7% (inactive)
37 | O=C(O)CC(Cn1cnnn1)c1ccccc1 (stereo not drawn) | -8.1% (inactive)
38 | CCc1ccc(CNC(=O)C2CC(=O)N(CCc3ccc(C)cc3)C2)cc1 (stereo not drawn) | 54.1% (active)
39 | Cc1ccc2oc(=O)c3cnn(CC(=O)N(Cc4ccco4)C4CCCCC4)c3c2c1 | 19.5% (inactive)
40 | COc1ccc(C2C(C#N)=C(N)Oc3cc(N)ccc32)cc1OC (stereo not drawn) | 85.7% (active)
41 | COC(=O)c1sc(=S)n(-c2ccccc2)c1N | 3.7% (inactive)
42 | CCN1C(=O)CS/C1=N\c1nccs1 | 17.8% (inactive)
43 | O=S(=O)(/C=C/c1ccccc1)NCCc1ccccn1 | -35.1% (inactive)
44 | COC(=O)c1[nH]c2ccccc2c1NC(=O)CN1CCCc2ccccc21 | 88.7% (active)
45 | N#C/C=C1\Sc2ccccc2C(=O)N1CC(=O)N1CCN(S(=O)(=O)c2ccccc2)CC1 | -15.4% (inactive)
46 | Cc1cccc(C)c1NC(=O)c1ccc(CN2CCc3ccccc3C2)cc1 | -5.8% (inactive)
47 | CCOc1ccc(N(CC(=O)OC)S(=O)(=O)c2c(C)noc2C)cc1 | 24.4% (inactive)
48 | NC(=O)C1(N2CCCCC2)CCN(C2CC(=O)N(Cc3ccc(N4CCCC4=O)cc3)C2=O)CC1 (stereo not drawn) | 50.1% (active)
49 | CCCSc1nsc(N)n1 | 16.4% (inactive)
50 | O=C(NC(=O)c1ccc(Cl)c(Cl)c1)OC1CCS(=O)(=O)C1 (stereo not drawn) | -16.4% (inactive)

Row | SMILES | inhibition
51 | COc1c(C)cccc1C(=O)Nc1cc(Cl)ccc1N1CCOCC1 | 26.5% (inactive)
52 | CCc1nn(-c2cc(Oc3cccc4ccccc34)nc(-c3ccccc3)n2)c(N)c1C#N | 20% (inactive)
53 | COc1ccc(C(=O)Nc2ccc(F)cc2F)cc1 | 15.2% (inactive)
54 | CCOC(=O)c1c(-c2ccccc2)csc1NC(=S)NC(=O)c1ccccc1 | 55% (active)
55 | C#CCN1C(=O)C(O)(CC(=O)c2cc(OC)ccc2OC)c2ccccc21 (stereo not drawn) | 30.3% (inactive)
56 | CCOc1cc(CO)ccc1OCC(=O)N1CCCCC1 | -19.8% (inactive)
57 | CCc1ccc(N(CC)c2ncnc3nc[nH]c23)cc1 | 3.4% (inactive)
58 | COCCCNC(=O)C1CC(=O)N(c2ccc(C)cc2)C1 (stereo not drawn) | -1.7% (inactive)
59 | N#CCCN1CCN(S(=O)(=O)c2ccc(S(=O)(=O)N3CCCC3)cc2)CC1 | 16.2% (inactive)
60 | Cc1ccc(N2C(=O)C3C(c4ccccc4)(C2=O)C3(c2ccccc2)c2ccccc2)cc1 (stereo not drawn) | 28.1% (inactive)
61 | CCOC(=O)Nc1ccc2c(c1)N(C(=O)CN1CCN3CCCC3C1)c1ccccc1CC2 (stereo not drawn) | 0.1% (inactive)
62 | CC1(C)CC(=O)C(C=NCCC2=CCCCC2)=C(O)C1 | 0.7% (inactive)
63 | COc1ccc2[nH]cc(/C=C(/C#N)S(=O)(=O)c3ccccc3)c2c1 | 95.4% (active)
64 | CC(=O)Nc1ccccc1OC(=O)N1CCOCC1 | -0.1% (inactive)
65 | O=C(CSC1=Nc2ccccc2C2=NC(CC(=O)NCc3ccco3)C(=O)N12)NCc1ccco1 (stereo not drawn) | 65.1% (active)
66 | CCN(CC)S(=O)(=O)c1cccc(C(=O)NCC(=O)OCC(=O)NCc2ccccc2)c1 | 63.3% (active)
67 | Cc1ccc(/C=N/NC(=O)C(NC(=O)c2ccccc2)c2n[nH]c(=O)c3ccccc23)cc1 (stereo not drawn) | 56.5% (active)
68 | COC(=O)CNC(c1ccccc1Cl)c1cc(Br)ccc1NC(=O)CCN1CCOCC1 (stereo not drawn) | 7.3% (inactive)
69 | CCOC(=O)N1CCN(Cc2nc(N)nc(Nc3ccc(C)cc3)n2)CC1 | 15.5% (inactive)
70 | Cn1c(CN2CCOCC2)nc2cc(NC(=O)c3ccc(Cl)cc3)ccc21 | 10.4% (inactive)
71 | Cc1csc(NC(=O)CN2CCCCCC2)n1 | 0.6% (inactive)
72 | COc1ccc(OCCCON2C(=O)c3ccccc3C2=O)cc1 | 7.6% (inactive)
73 | O=C(c1ccc(S(=O)(=O)N2CCOCC2)cc1)N1CCN(c2ccccc2)CC1 | -4.5% (inactive)
74 | Cc1ccc2nc(Nc3ccccc3O)nc(-c3ccccc3)c2c1 | 13.8% (inactive)
75 | O=C(O)CCCC(=O)Nc1ccccc1-n1ccnc1 | 0.8% (inactive)

Row | SMILES | inhibition
76 | O=C(CSc1nc2cc3c(cc2c(=O)n1CCC1=CCCCC1)OCO3)NCc1ccco1 | 8.9% (inactive)
77 | Cc1ccc(CNC(=O)CN2CCN(Cc3ccc(Cl)cc3)C2=O)cc1 | 17.5% (inactive)
78 | COc1cccc(-n2c(SCC(=O)NC3CCCCC3)nc3n[nH]c(C)c3c2=N)c1 | 19.4% (inactive)
79 | Cc1cccc(NC(=O)CN2CCCN(S(=O)(=O)c3ccc(Br)s3)CC2)c1 | 11.6% (inactive)
80 | CC(NC(=O)Nc1ccccc1)c1ccccc1 (stereo not drawn) | 7% (inactive)
81 | O=C(Cc1ccc(S(=O)(=O)N2CCOCC2)s1)NCCC(c1ccccc1)c1ccccc1 | 71.6% (active)
82 | CC(=O)NC(Cc1ccc(F)cc1)C(=O)O (stereo not drawn) | 6.7% (inactive)
83 | CCC(=O)N(Cc1ccccc1)c1ccccn1 | -7.1% (inactive)
84 | CC1=CC(C)(C)N(C(=O)CSc2nnc(-c3ccccc3)o2)c2ccc(C)cc21 | 11.9% (inactive)
85 | Cc1ccc(NC(=O)COc2ccc(-n3ccnc3)cc2)cc1Cl | 95% (active)
86 | COc1ccc(C2C=C(c3ccc(Br)cc3)Nc3nc(NS(C)(=O)=O)nn32)cc1 (stereo not drawn) | -11.7% (inactive)
87 | CCCOc1ccc(Cn2c(O)cc(=O)[nH]c2=O)cc1 | -7.9% (inactive)
88 | CC(C)CCNc1nc(N2CCCC2)c2c(c1C#N)CCN(C)C2 | 69.7% (active)
89 | O=C1c2ccccc2C(=O)N1Cc1cc(-c2ccccc2Cl)no1 | -135% (inactive)
90 | COC(=O)c1nc(NC(=O)c2ccccc2)n[nH]1 | 0.3% (inactive)
91 | CCC(C(=O)N1CCOCC1)n1c(C(=O)OC)cc2occc21 (stereo not drawn) | 12.8% (inactive)
92 | O=C(NCc1ccc2c(c1)OCO2)c1cc2c(s1)CS(=O)(=O)C2 | 25% (inactive)
93 | O=C(c1ccc(Cl)cc1)c1cnc(Nc2ccccc2)s1 | 21.7% (inactive)
94 | CCOc1nc(-c2ccc(OC)cc2)ccc1-c1noc(-c2cc(OC)c(OC)c(OC)c2)n1 | 8.3% (inactive)
95 | COc1ccc(Cc2nnc(SCC(=O)c3cccc([N+](=O)[O-])c3)n2C)cc1 | 38.7% (inactive)
96 | COc1cccc(/C=N\Nc2nncc(-c3ccccc3)n2)c1 | 5.6% (inactive)
97 | O=C(c1cccc(N2CCCC2=O)c1)N1CCOCC1 | 5.6% (inactive)
98 | O=C(O)CSCc1nc2ccccc2s1 | -9.7% (inactive)
